Compounds with a hit are over-represented: about 4.7% of the library has one in this group of screens.
D1 antagonist – human D1 dopamine receptor antagonism. AID 504652. activity change, negative = inhibition, % at 10 µM. hit rate 3.2% among 360,000. P21728. HEK293 TREx D1 cells, calcium flux, dopamine EC80; stronger effect = lower value; in the data active means activity change below about -30%; further: on the % scale 0 is the no-effect control and ±100 the full control effect
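Tetracycline-induced HEK293 T-REx cells with force-coupled D1 receptor were loaded with a no-wash calcium dye. Compound was added after a 10 s baseline and read kinetically for 180 s; EC80 dopamine was then added and calcium flux followed another 180 s.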
TRHR enhancer – allosteric enhancers of human TRH receptor; enhancement, % at 2 µM; AID 493056; hit rate 0.66% among 360,000; TRHR cells, fluo-8 calcium fluorescence, EC20 TRH enhancement; P34981; in the data active means enhancement above about 30%; further: 0% is about no effect
Target sequence (P34981 whole entry, looked up): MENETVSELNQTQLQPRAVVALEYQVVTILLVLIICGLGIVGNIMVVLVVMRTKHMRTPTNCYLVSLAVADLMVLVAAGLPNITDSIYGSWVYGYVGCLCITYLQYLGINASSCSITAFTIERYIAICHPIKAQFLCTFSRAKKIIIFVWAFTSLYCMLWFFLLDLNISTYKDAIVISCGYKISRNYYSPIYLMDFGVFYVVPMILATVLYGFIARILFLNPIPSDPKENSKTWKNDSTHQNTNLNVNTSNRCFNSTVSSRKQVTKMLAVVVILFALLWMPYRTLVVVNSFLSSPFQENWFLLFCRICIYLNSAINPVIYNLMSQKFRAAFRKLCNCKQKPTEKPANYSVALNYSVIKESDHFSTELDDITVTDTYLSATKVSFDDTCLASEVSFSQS
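TRHR-expressing cells loaded with fluo-8 calcium dye were read kinetically (ex 480/em 530) during compound addition, then stimulated with an EC20 of TRH (10 nM final). Enhancement of the Gq-mediated intracellular calcium response was scored.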
D1 potentiator – enhances dopamine response at the human D1 receptor | potentiation, % at 10 µM | P21728 | HEK293 TREx D1 cells, calcium flux, dopamine EC20 potentiation | hit rate 0.036% among 360,000; in the data active means potentiation above about 30%; further: 0% is about no effect
D1 agonist – activates the human D1 dopamine receptor; HEK293 T-REx D1 cells, calcium flux, agonist mode; activation, % at 2 µM; hit rate 1% among 360,000; P21728; AID 504660; further: 0% is about no effect
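Tetracycline-induced HEK293 TREx D1 cells, force-coupled to calcium signalling, were dye-loaded with a no-wash calcium kit. Compound was pin-added after a 10 s baseline. Fluorescence was read kinetically at 1 cycle/s for 180 s, with calcium rises flagged as agonism.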
TRHR agonist – TRH receptor (human) agonism. activation, % at 2 µM. TRHR cells, calcium flux fluo-8, FDSS agonist mode. AID 493084. hit rate 0.18% among 360,000; further: 0% is about no effect
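Read-out: compound-evoked intracellular calcium rise in TRHR cells, fluo-8 dye, kinetic FDSS fluorescence at 1 s/cycle following a 10-cycle baseline. Cells cultured overnight before dye loading (30 min–1.5 h, RT).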
Active calls of the source: *; / = no result shown. Unless noted, no stated cut-off is given here; in the data, active means activation above about 30%; inactive means the rest.

SMILES	D1 antagonist	TRHR enhancer	D1 potentiator	D1 agonist	TRHR agonist
CC(C)N=C(NC#N)SCC(=O)NC(C)(C)C	10	-4	-5	2	0
CC(C)c1ccc(NC2CCCN(C(=O)CN3C(=O)CSC3=O)C2)cc1 (stereo unspecified)	-12	-5	-4	1	1
Cc1ccc(C)c(OCCC(=O)OCC(=O)NC2CC2)c1	-20	6	1	3	0
O=C(C1=C[C@@H](c2coc3ccccc3c2=O)C[C@@H](OCc2ccc(CO)cc2)O1)N1CCOCC1	-17	-6	0	-6	0
Cc1ccc(Cl)cc1N1C(=O)N(Cc2ccc(C#N)cc2)c2ccccc2S1(=O)=O	4	0	0	5	0
COc1ccc(C2=C(Nc3ccccc3)c3ccccc3C2=O)cc1	-35*	-12	-3	4	-2
CCOc1ccc(S(=O)(=O)N(CC(=O)Nc2ccc3c(c2)OCO3)c2ccc(C)cc2)cc1	-16	4	-2	9	0
COc1cc(/C=C2\SC(=O)N(CC(=O)Nc3ccccc3F)C2=O)cc(Cl)c1O	19	11	-5	130*	101*
CCC1CN(C(=O)Nc2cccc3c2CCCC3)c2cc(C)ccc2O1 (stereo unspecified)	-60*	-2	-2	0	0
COc1cccc(CNC(=O)c2ccncc2)c1	13	32*	-3	1	0
Cc1ccc(C(=O)Oc2oc(-c3ccccc3)nc2C=Nc2ccc(N(C)C)cc2)cc1	-10	8	1	9	0
C/C(=N/NC(=O)Nc1ccccc1)c1ccc(C)cc1	-13	33*	0	0	0
O=C(CN1CCCC1)Nc1nc(-c2ccc3c(c2)CCN3C(=O)c2ccccc2F)cs1	-87*	-4	-8	8	0
Cc1ccc2c(=O)cc(C(=O)Nc3c(C(=O)Nc4cccc(Cl)c4)oc4ccccc34)oc2c1	-46*	6	3	-2	0
O=C(Nc1ccc([N+](=O)[O-])cc1)C1CC1(c1ccccc1)c1ccccc1 (stereo unspecified)	-22	1	-3	8	1
COc1ccc(NC(=O)c2ccc(-c3ccccc3)cc2)cc1S(=O)(=O)N1CCOCC1	-30*	-4	-5	6	1
O=C(Nc1nc2c(F)cccc2s1)c1ccc(S(=O)(=O)N2CCOCC2)cc1	-8	4	2	9	1
COc1ccc(Cn2ccnc2SCC(=O)Nc2cccc(NC(C)=O)c2)cc1	-12	-4	-2	4	0
O=C(Cc1ccccc1)Nc1sc2c(c1C(=O)Nc1cccc(Cl)c1)CCCCC2	1	-4	4	2	1
Cc1[nH]c(C(=O)N/N=C/c2ccc(C(=O)O)cc2)c(C)c1C(=O)N/N=C/c1ccc(C(=O)O)cc1	-10	4	-3	1	-1
Cc1cc2c(cc1S(=O)(=O)CCC(=O)N1CCCCC1C)OCC(=O)N2 (stereo unspecified)	2	-6	1	0	0
CC(C)c1nc(SCC(=O)Nc2ccc(N3CCOCC3)cc2)c2ccccc2n1	-18	-1	-3	1	0
CCC(NC(=S)NC1CCCCC1)c1ccc(C)cc1 (stereo unspecified)	-59*	-2	0	13	0
C#CCN(C)Cc1ccccc1	13	-7	-2	1	-1
CCOc1ccc(NS(=O)(=O)c2ccc(C(=O)NCc3ccccn3)cc2)cc1	8	-2	-19	33*	5
SMILES	D1 antagonist	TRHR enhancer	D1 potentiator	D1 agonist	TRHR agonist
CC(C)OCCCn1c(SCc2ccccc2C#N)nc2c(sc3ccccc32)c1=O	20	-1	-1	-1	0
COc1ccc(NC(=O)C(=O)c2cc(C)n(-c3ccc(C)cc3)c2C)cc1Cl	-53*	-2	-2	4	0
COc1cc(CNCCc2ccccc2)cc(Br)c1OCC(=O)Nc1ccccc1C	-16	5	-3	51*	1
CN(CCCC(=O)Nc1ccc(Br)cc1F)S(=O)(=O)c1ccccc1	-26	-3	-3	4	0
Cc1ccc(NC(=O)CN(C)C(=O)c2ccc(C(F)(F)F)cc2)cc1	-32*	3	-1	-1	0
COC(=O)c1ccc(NC(=O)CC2C(=O)N(c3ccccc3)C(=O)N2C2CCCC2)cc1 (stereo unspecified)	0	-6	-1	3	0
CN1C=CC=C/C1=C1/SC(=S)N(Cc2ccccc2)C1=O	-9	4	4	1	1
CN1CCN(c2ccc(NC(=S)NC(=O)c3cccc4c(Br)cccc34)cc2)CC1	-37*	-6	-9	3	0
CCCCC(=O)Nc1cccc(C(C)O)c1 (stereo unspecified)	-4	0	-8	2	0
CC1(C2CC2)NC(=O)N(CC(=O)N2CCN(S(=O)(=O)c3ccc(F)c(F)c3)CC2)C1=O (stereo unspecified)	1	-2	-5	2	-1
CC(C)(C)NC(=O)NC(=O)COC(=O)c1cccc(OC(F)F)c1	-31*	-2	-2	8	-1
O=C(CCC(=O)NNC(=O)COc1ccc(Br)cc1)NCc1ccccc1	-34*	5	-1	0	0
Cc1ccc(-c2cc(C(F)(F)F)c(C#N)c(SCC(=O)Nc3ccccc3F)n2)cc1	-2	6	-4	72*	18
CCc1ccc(-c2[nH]nc3nc(-c4ccc(OC)cc4)cc(C(=O)NCCc4ccc(OC)c(OC)c4)c23)cc1	-2	7	-1	2	0
CCN1C(=O)/C(=C\N2CCCCCC2)SC1=S	8	-15	-4	5	-1
COc1ccnc(Oc2ccc(Cl)cc2)c1C#N	-35*	-7	-7	0	0
CCC(C(=O)NCCc1cc(OC)ccc1OC)n1nc(C)c2sc3ccccc3c2c1=O (stereo unspecified)	-7	-1	1	1	0
COc1ccccc1C(=O)Nc1nnc(SCc2cc(=O)c3ccccc3[nH]2)s1	-11	1	-4	1	0
O=C(COC(=O)COc1ccc(Cl)cc1)NC1CCCCC1	14	-1	-4	0	1
CCCN1C(=O)S/C(=C/c2ccc(N3CCOCC3)o2)C1=O	-21	5	11	103*	-1
O=C(NCCc1c[nH]c2ccccc12)/C(=C\c1cccs1)NC(=O)c1ccccc1	-42*	-2	-7	0	0
COc1cccc(-n2c(=O)c3sccc3n(Cc3cc(=O)n4cc(Cl)ccc4n3)c2=O)c1	-32*	10	0	-1	-2
O=c1c2ccccc2n2c(-c3ccccc3F)nnc2n1CCc1ccccc1	-10	0	-2	9	1
O=C(CCn1cccc1)N1CCc2ccccc21	-31*	1	-6	-2	0

High-throughput results (PubChem)
